# The whole screen tested about 16,000 compounds, of which about 5,700 (36%) were called active. Roughly 24% stayed inconclusive and do not appear here. The call rests on the fitted dose curve; in most records, active means well fitted curve in the direction sought with a large enough effect; inconclusive means small, poorly fitted or top-dose-only effect, or effect the other way; inactive means no such curve, though single readings can be large or run the other way. The list shows a part of the results.
# Biological target: Cytochrome P450 1A2 (Homo sapiens) (UniProt P05177)
# Sequence (P05177 whole entry, looked up): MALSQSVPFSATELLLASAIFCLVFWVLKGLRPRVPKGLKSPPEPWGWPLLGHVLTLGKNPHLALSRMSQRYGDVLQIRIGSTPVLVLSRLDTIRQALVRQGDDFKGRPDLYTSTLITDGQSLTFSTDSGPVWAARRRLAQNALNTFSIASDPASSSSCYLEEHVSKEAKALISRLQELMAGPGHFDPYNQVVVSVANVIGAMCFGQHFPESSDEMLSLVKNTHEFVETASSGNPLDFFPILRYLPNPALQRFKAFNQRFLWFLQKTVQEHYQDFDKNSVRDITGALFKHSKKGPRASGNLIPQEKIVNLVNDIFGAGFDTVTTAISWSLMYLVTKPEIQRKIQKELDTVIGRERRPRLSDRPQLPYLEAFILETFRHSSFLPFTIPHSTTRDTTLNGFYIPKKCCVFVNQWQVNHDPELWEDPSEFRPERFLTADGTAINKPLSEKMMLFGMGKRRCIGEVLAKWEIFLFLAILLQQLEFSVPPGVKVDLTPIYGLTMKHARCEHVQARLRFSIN
# Experiment: Cytochrome panel assay with activity outcomes
# Details: recombinant CYP, pro-luciferin dealkylation, luminescence, p450-cyp1a2; series mostly up to 57.1 µM; activity, negative = inhibition: at the top concentration
# On the % scale 0 is the no-effect control and ±100 the full control effect.
Compound,"activity, negative = inhibition",AC50
COc1ncc2nc(CCc3ccccc3)c(=O)n(C3CC3)c2n1,–,3160 nM (active)
COc1ccccc1-c1ccc2ncnc(NCc3cnc(C)cn3)c2c1,–,6310 nM (active)
CCc1nnc(NS(=O)(=O)c2ccc(N=Cc3c(C)[nH]n(-c4ccc(C)cc4)c3=O)cc2)s1,-14.8% (inactive),–
CC(=O)OC[C@@H]1O[C@H](C/C=N\O[C@@H]2O[C@H](COC(C)=O)[C@@H](OC(C)=O)[C@H](OC(C)=O)[C@H]2OC(C)=O)C=C[C@@H]1OC(C)=O,-3.65% [at 11.4 µM] (inactive),–
CS(=O)(=O)N1CCC[C@@]2(CCN(Cc3nccs3)C2)C1,3.08% (inactive),–
O=S(=O)(O)c1ccc(N=Nc2ccccc2)cc1,-5.18% [at 11.4 µM] (inactive),–
COc1ccc(CC(=O)Nc2ccc(-c3nnc(-c4ccccc4)o3)cc2)cc1,-1.05% (inactive),–
COC(=O)C/C=C\[C@@H](C)[C@@H](/C=N\O[C@@H](C)CN1CCCc2nc(C)c(C)cc21)OC,-0.522% [at 11.4 µM] (inactive),–
COCC(=O)N1CCN(c2ccc([N+](=O)[O-])cc2)CC1,-1.44% (inactive),–
CCCN1CCN(C(=O)CN2C(=O)CC(C)(C)S(=O)(=O)c3ccccc32)CC1,-7.7% (inactive),–
O=C(O)CCSC1=NCCN1,-7.93% [at 11.4 µM] (inactive),–
CCOCCCn1cnc2c(c1=O)c1nc3ccccc3nc1n2-c1ccccc1,–,4470 nM (active)
CC(C)NC(=O)N1CCC2(CC1)CCN(C(=O)c1cnccn1)CC2,0.219% (inactive),–
Cc1nc(SCC(=O)Nc2ccc3c(c2)OCCO3)c2oc3ccccc3c2n1,–,1000 nM (active)
Oc1c([C@H](Nc2ccccn2)c2ccccc2)ccc2cccnc12,-21.9% [at 2.29 µM] (inactive),–
CCCNC(=O)N1CCC(C(=O)c2ccc(F)cc2)CC1,-5.51% (inactive),–
Cc1noc(C)c1-c1nc(NC2CCNCC2)c2ccccc2n1,–,5010 nM (active)
COc1ccccc1-c1nccc(NCc2cccnc2)n1,–,200 nM (active)
C/C(=N/NS(=O)(=O)c1ccc(C)cc1)c1cccc(NC(=O)c2cccc(Cl)c2)c1,–,14100 nM (active)
O=c1c2c(n3cnnc3n1-c1ccccc1)-c1ccccc1CC21CCCCC1,-10.4% (inactive),–
Cc1noc(C)c1-c1nccc(N2CCN(C)CC2)n1,–,2000 nM (active)
CC(C)OC(=O)C(CC(=O)O)N1CCOCC1 (configuration not stated),1.7% (inactive),–
O=C(C[C@@H](c1ccccc1)N1CCCCC1)c1ccccc1,–,1260 nM (active)
Nc1ccccc1Nc1ccccc1,–,25100 nM (active)
CCN(/C=N/c1sc2c(c1C#N)CCCCC2)CC,–,2510 nM (active)

Compound,"activity, negative = inhibition",AC50
CC(=O)OC1COC(N2CCc3cc([N+](=O)[O-])ccc32)C(OC(C)=O)C1OC(C)=O (configuration not stated),0.819% (inactive),–
CCCCCCC1CC(C)(/C(C)=N/NC(N)=O)OC1=O (configuration not stated),-17.7% (inactive),–
CN1CCC[C@@H]1CCO[C@](C)(c1ccccc1)c1ccc(Cl)cc1,–,inactive
COc1cccc(-c2cc(N(C)Cc3ccco3)ncn2)c1,–,794 nM (active)
Cc1ccc(-c2c(C)sc(NC(=O)C3C4CCC(O4)C3C(=O)O)c2C(=O)OC(C)C)cc1 (configuration not stated),-13.6% (inactive),–
Cc1cc(C)cc(-n2c(O)c(C=NC3CCS(=O)(=O)C3)c3ccccc3c2=O)c1 (configuration not stated),1.41% (inactive),–
O=C(CCCN1CCC(O)(c2cccc(C(F)(F)F)c2)CC1)c1ccc(F)cc1,-9.09% (inactive),–
CO/N=C(/C)CCC(=O)OC[C@@H]1O[C@H](C#Cc2ccccc2)C=C[C@@H]1Oc1ccc(C)cc1,-10.1% [at 11.4 µM] (inactive),–
Fc1ccc2nc3[nH]c4ccccc4c3nc2c1,–,1000 nM (active)
COc1ccc(OC[C@@H](CO)OC)cc1,-13.3% [at 11.4 µM] (inactive),–
CS(=O)(=O)N1CCC2(CCN(C(=O)Nc3cccc(F)c3)CC2)CC1,-12.6% (inactive),–
O=C(O)CN=C1NC2(CCCC2)Cc2ccccc21,3.63% (inactive),–
Clc1cccc(CSc2nnc(-c3sccc3-n3cccc3)o2)c1,–,2510 nM (active)
CN1CCCN(C)C1c1cc([N+](=O)[O-])ccc1O,-14.3% [at 11.4 µM] (inactive),–
CN1c2ccccc2C(C)(C)C12C=Nc1c(cc(N3CCOCC3)c3ccccc13)O2 (configuration not stated),-29.8% (inactive),–
COc1cccc(/C=N/NC(=O)CO/N=C(\C)c2cccs2)c1OC,–,1410 nM (active)
N#CCCn1c(=O)c(-c2cccc(C#N)c2)nc2cnc(Oc3cccc(Cl)c3)nc21,-17.1% (inactive),–
Clc1ccccc1-c1nc(NCc2cccs2)c2ccccc2n1,–,1000 nM (active)
O=C(O)CONC(=O)c1cc(OCC(F)(F)F)ccc1OCC(F)(F)F,-17.8% (inactive),–
COc1ccc(-c2csc(NC(=O)CCn3cnc4ccccc4c3=O)n2)cc1OC,1.57% (inactive),–
S=C(NCc1ccccn1)Nc1cccc(Cl)c1,–,2820 nM (active)
O=C(N/N=C\c1cccc(O)c1)c1ccncc1,-15.7% [at 11.4 µM] (inactive),–
CCC1OC23CCCCC2C(C#N)(C(=N)O3)C1(C#N)C#N (configuration not stated),15.5% (inactive),–
Cc1cccc(Oc2ncc(-c3ccc(Cl)cc3)cn2)c1C,–,2240 nM (active)
O=C(O)[C@@H]1[C@@H](C(=O)Nc2ccccc2)[C@@H]2C=C[C@@H]1O2,-18.1% [at 2.29 µM] (inactive),–

Compound,"activity, negative = inhibition",AC50
CC(=O)NC(CCS(C)(=O)=O)C(=O)Nc1c(F)cccc1F (configuration not stated),-0.273% (inactive),–
COC(=O)CNC(c1ccccc1Cl)c1cc(Br)ccc1NC(=O)CCN1CCOCC1 (configuration not stated),-12.6% (inactive),–
O=C(c1ccccc1)c1cc(F)c(N2CCOCC2)cc1Cl,–,11200 nM (active)
COc1ccc(N2CCN(Cc3nc4c(c(=O)n(C)c(=O)n4C)n3CC(C)=O)CC2)cc1,-4.78% (inactive),–
O=C(c1ccc(Cl)cc1)N1CCN(C(=O)c2ccco2)CC1,4.7% (inactive),–
COc1cccc(-c2nc(NCc3cccnc3)c3ccccc3n2)c1,–,158 nM (active)
O=C(NNS(=O)(=O)c1ccccc1)c1cccnc1,2.15% [at 2.29 µM] (inactive),–
O=C(c1ccc(Cl)c(Cl)c1)c1cc(-c2ccccn2)c(N2CCOCC2)s1,–,11200 nM (active)
O=C1CCCC=C1[C@@H](O)C1CCCCC1,-1.29% [at 11.4 µM] (inactive),–
Cc1onc(-c2ccccc2Cl)c1C(=O)Nc1nnc(Cc2ccc(Cl)cc2)s1,-24.7% (inactive),–
COc1cccc(C(=O)N(C)c2nnc(-c3ccncc3)s2)c1,–,12600 nM (active)
CN(C)Cc1ccccc1-c1cc(Nc2ccccc2)ncn1,–,15800 nM (active)
CCOC(=O)N1CCC(NC(=O)c2cc(S(=O)(=O)N3CCCC3)cn2C)CC1,-27.9% (inactive),–
CCOCC(=O)Nc1cc(-c2cn3cccnc3n2)ccc1C,–,50.1 nM (active)
[O-][N+](CCO)(CCO)c1ncnc2nc[nH]c12,-5.88% [at 11.4 µM] (inactive),–
O=C(NC1(C(F)(F)F)C(=O)Nc2c1c(=O)[nH]c(=O)n2-c1ccc(F)cc1)c1cccnc1 (configuration not stated),26.4% (inactive),–
O=S(=O)(Nc1ccc(Cc2ccncc2)cc1)c1cccs1,–,126 nM (active)
O=C(Nc1cccc(F)c1)N1CC[C@@]2(CCCN(C(=O)c3cc(C(F)(F)F)cc(C(F)(F)F)c3)C2)C1,-14.9% (inactive),–
O=C(O)CC[C@@H](NC(=O)c1ccccc1C(=O)O)C(=O)O,-2.07% (inactive),–
CCOc1cc(/C=C2/SC(=O)N(CC(=O)N3CCc4ccccc4C3)C2=O)ccc1OCC(=O)O,6.34% (inactive),–
COC(=O)c1[nH]c2cccc(OC)c2c1NC(=O)CN(C)CC1OCCO1,–,14100 nM (active)
Clc1ccc2[nH]cc(-c3nnnn3-c3ccccc3)c2c1,–,7940 nM (active)
Cc1nc2c(ccc3nc(NC(=O)c4ccc5c(c4)OCCO5)sc32)s1,–,3160 nM (active)
Cc1ccc(/C=N/n2c(-c3cccs3)n[nH]c2=S)cc1,–,282 nM (active)
CCC(=O)N(C)/C=C1\Sc2ccccc2C1=O,–,3160 nM (active)

Compound,"activity, negative = inhibition",AC50
CCSc1c(C(=O)NC)ccc2c1C(=O)c1ccccc1C2=O,–,316 nM (active)
O=C(c1cnccn1)N1CCC2(CC1)CN(Cc1cc(C(F)(F)F)cc(C(F)(F)F)c1)C2,–,inactive
COc1ccccc1CNc1ncncc1-c1ccccc1Cl,–,10000 nM (active)
CNc1ccnc(-c2ccccc2OC)n1,–,5010 nM (active)
Clc1ccc(-c2nc3ncccn3c2Nc2ccc3c(c2)OCCO3)cc1,–,6310 nM (active)
CCCCN1C(=O)CN(CCc2ccccc2)C(=O)C1c1ccc(OC)cc1 (configuration not stated),-13.8% (inactive),–
O=C1CCCc2ccccc2N1Cc1cccc(Cl)c1,–,12600 nM (active)
CCOC(=O)c1sc(NC(=O)CSc2nc(C)cc(C)n2)c(C#N)c1C,–,10000 nM (active)
Cn1c(=N)c(S(=O)(=O)c2ccc(F)cc2)cc2c(=O)n3ccccc3nc21,–,12600 nM (active)
N#CC(c1ccc(Cl)cc1)c1nc2ccccc2nc1C(F)(F)F (configuration not stated),–,1580 nM (active)
CC(=O)Nc1ccc(S(=O)(=O)NC(CC(=O)NCCCN2CCOCC2)C(C)C)cc1 (configuration not stated),1.91% (inactive),–
COc1ccccc1-c1nc(NCc2ccccc2)c2ccccc2n1,–,398 nM (active)
FC(F)(F)c1cc(C(F)(F)F)c2ccc(N/N=C/c3cccc(Cl)c3)nc2n1,–,2510 nM (active)
CC(/C=C/c1ccccc1)=N/NC(=O)CNC(=O)c1ccc2c(c1)OCO2,–,2240 nM (active)
Cc1cnc(CNc2ncnc3ccc(-c4ccoc4)cc23)cn1,–,12600 nM (active)
CCCCc1ccc(NC(=S)NCc2cccs2)cc1,–,8910 nM (active)
O=C(Nc1ccc2c(c1)Cc1ccccc1-2)[C@@H]1[C@H](C(=O)O)[C@]2(Cl)C(Cl)=C(Cl)[C@@]1(Cl)C2(Cl)Cl,–,3160 nM (active)
Cc1nc2nc[nH]n2c(=O)c1NC(=O)CC12CC3CC(CC(C3)C1)C2,-10.9% (inactive),–
COc1ccccc1-c1nc(NCc2cccs2)c2ccccc2n1,–,631 nM (active)
O=C(CN1CCN(S(=O)(=O)c2ccc(F)cc2)CC1)Nc1ccc(Cl)c(C(F)(F)F)c1,-20.6% (inactive),–
Cc1cccc(OCC(=O)N2CCC(N3CCCCCC3)CC2)c1,-6.34% (inactive),–
Cc1cccc(C)c1NC(=O)C(NC=O)c1ccccc1Cl (configuration not stated),2.26% (inactive),–
